Laboratory results as given in the supplement of paper PMC3334620.
Over roughly 33,000 sequences, “E-score (-0.5 to 0.5)” has its median near -0.015; the highest 2% begin near 0.3. The entries come from a sample that favours the highest values as a whole.

Each sequence was assayed against T1, Abf1 (UniProt P14164) (assay: PBM E-score (8-mer binding enrichment) (E-score (-0.5 to 0.5)); higher = stronger / more preferred TF binding). Settings: protein concentration: 200 nM; construct: GST-full length.
T1 sequence: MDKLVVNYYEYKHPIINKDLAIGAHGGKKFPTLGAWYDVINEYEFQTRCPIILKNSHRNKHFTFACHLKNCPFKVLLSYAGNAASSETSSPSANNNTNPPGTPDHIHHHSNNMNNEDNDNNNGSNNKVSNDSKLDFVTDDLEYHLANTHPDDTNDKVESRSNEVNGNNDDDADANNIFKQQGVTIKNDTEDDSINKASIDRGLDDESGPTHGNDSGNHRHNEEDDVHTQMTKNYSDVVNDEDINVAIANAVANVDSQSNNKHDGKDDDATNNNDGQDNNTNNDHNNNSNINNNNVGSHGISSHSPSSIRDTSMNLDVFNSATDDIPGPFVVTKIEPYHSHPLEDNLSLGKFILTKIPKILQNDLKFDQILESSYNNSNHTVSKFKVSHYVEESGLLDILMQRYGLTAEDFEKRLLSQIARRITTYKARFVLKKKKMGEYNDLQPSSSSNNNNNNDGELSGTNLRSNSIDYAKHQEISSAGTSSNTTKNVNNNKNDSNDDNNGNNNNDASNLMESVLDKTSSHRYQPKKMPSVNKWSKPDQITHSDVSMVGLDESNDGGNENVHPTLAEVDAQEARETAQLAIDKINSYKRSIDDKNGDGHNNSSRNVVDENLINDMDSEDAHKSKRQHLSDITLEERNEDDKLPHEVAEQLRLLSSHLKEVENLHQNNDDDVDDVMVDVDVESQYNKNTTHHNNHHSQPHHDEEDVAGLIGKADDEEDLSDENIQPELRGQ
Procedure, shortened: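 The E-score, a modified Wilcoxon-Mann-Whitney statistic, was computed by the Universal PBM Analysis Suite for every ungapped eight-base word pooled with its reverse complement. Scans behind it were normalised with masliner after bound GST-tagged yeast transcription factors were detected with fluorescent anti-GST. The proteins, at about 100-200 nM, had been applied to universal all-10-mer Agilent arrays made double-stranded by primer extension.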

| Sequence | PBM E-score |
| --- | --- |
| GGTCACTA | 0.281 |
| TATTAATA | 0.00602 |
| TAGCCCTA | -0.149 |
| ATCACCAC | 0.356 |
| TAAGGAAA | -0.0606 |
| ACGTACGT | 0.335 |
| CTCACTAA | 0.129 |
| ATGTCACG | 0.437 |
| ACTTCGCA | 0.0373 |
| CACGTCAA | 0.0325 |
| GATTACAC | 0.0768 |
| AAGTGGCT | -0.149 |
| ACTTCGTG | 0.0796 |
| CAAATCGC | -0.0589 |
| TCAGTCCA | -0.171 |
| CACGTCAC | 0.368 |
| GTATAAAC | 0.22 |
| CGTACACG | 0.245 |
| TCGGTGCA | -0.0272 |
| CCACGCGG | -0.0923 |
| CGGAAAGA | -0.131 |
| ATGATTGG | -0.094 |
| ATATAAAT | 0.3 |
| CATTATCA | 0.329 |
| ATTTATGA | 0.229 |

| Sequence | PBM E-score |
| --- | --- |
| GATGACAA | 0.369 |
| AGCTAGGG | -0.309 |
| AGTGTAAA | -0.00367 |
| CCGAACGG | -0.0461 |
| CACGATTA | 0.247 |
| GACGACAC | 0.252 |
| AGGCCGTG | 0.092 |
| CCGTAGAC | 0.0491 |
| TCCGGCGA | 0.069 |
| ACAGCCGC | -0.223 |
| TGGTATAA | 0.0711 |
| ACATCACG | 0.231 |
| AGTACGAC | 0.18 |
| TGGGACAA | 0.0227 |
| GTTTATCA | 0.304 |
| AACGATAG | 0.265 |
| ACCATTTA | 0.0343 |
| GTTCACTA | 0.115 |
| ACGAACGT | 0.289 |
| ATTGACGC | -0.156 |
| AAGGTTTC | -0.0855 |
| ATTTCGTC | 0.229 |
| ACATACGT | 0.033 |
| ATAAATAA | 0.246 |
| AGATCACA | 0.138 |

| Sequence | PBM E-score |
| --- | --- |
| AAGTGATG | 0.314 |
| CGTCGTTA | 0.257 |
| AAGATGAT | 0.304 |
| CTGACTAA | 0.0088 |
| AATTCGTA | 0.307 |
| ACGTATCA | 0.33 |
| CCGTGCGA | 0.354 |
| ATTGACAC | -0.12 |
| AGCGTTTG | -0.116 |
| TCCGTTAA | 0.0849 |
| ATGGTGGC | -0.387 |
| AAAATCAG | 0.193 |
| GTCCTATA | -0.0768 |
| AATATATC | 0.139 |
| TATTATAA | 0.121 |
| AGGCCTTG | -0.302 |
| ATCTACGC | 0.0634 |
| AGTAAATA | 0.103 |
| AGTGGATA | 0.0619 |
| ATTGATCA | 0.267 |
| GCCGTTTA | 0.102 |
| GCTTTTTA | 0.0686 |
| ACCTCATA | 0.195 |
| ATCACGAT | 0.26 |
| GTCGTTGA | 0.327 |

| Sequence | PBM E-score |
| --- | --- |
| CTGTCATC | 0.108 |
| CAGCTTAA | -0.00327 |
| ACAGGTCA | -0.0348 |
| CCCCAGGA | -0.301 |
| CGTTCGTC | 0.358 |
| AGTAGAAA | 0.168 |
| ACATTAGA | 0.0369 |
| ATTACGGG | -0.0226 |
| GATGGAGA | -0.00795 |
| GGCGATCA | -0.0321 |
| ATACGGAG | 0.0972 |
| ATTTATAA | 0.176 |
| ATGATTTA | 0.296 |
| CTACGGAA | 0.139 |
| TGGGATAA | -0.0897 |
| CAGTAATC | -0.00799 |
| CCCGTATA | 0.289 |
| GCGGGAGC | -0.288 |
| ATACGGTA | 0.319 |
| CCACCTGA | -0.0561 |
| AGTCATTA | 0.037 |
| GTACGTAA | 0.343 |
| CATGATCA | 0.33 |
| GAGATGAC | 0.141 |
| GGCATCAC | 0.0726 |

| Sequence | PBM E-score |
| --- | --- |
| CAATATCA | 0.283 |
| CCGACAGA | -0.00185 |
| CCGACTAC | -0.119 |
| CGAGGGAC | -0.189 |
| AGCCGTAA | 0.193 |
| AAGTGTTC | -0.0135 |
| AGTGATAG | 0.303 |
| ACGACGCA | 0.262 |
| GATAGAAC | 0.0502 |
| CTGTCGGA | -0.123 |
| ACAGTGAC | 0.259 |
| AAATTCGC | 0.0441 |
| TATATTAA | 0.167 |
| TAATGCCA | -0.0319 |
| AAACACCC | -0.0385 |
| CTTCTATC | 0.0251 |
| ATGACAAT | 0.344 |
| CCGTAGAG | 0.102 |
| GATAGCCA | -0.0722 |
| TGATAAAA | 0.337 |
| AGTGACGG | 0.1 |
| GAGTGAGC | 0.033 |
| AAGAGAGT | -0.24 |
| TCAAGAGA | 0.0894 |
| ACGAAGGA | 0.0584 |

| Sequence | PBM E-score |
| --- | --- |
| TTACGGAA | 0.124 |
| CTCCTGAC | 0.0261 |
| ACCGTACG | 0.34 |
| CAGTCGGG | 0.0146 |
| AGTATTGA | 0.0838 |
| CAGTCCAA | -0.177 |
| ATGATAAT | 0.377 |
| AGTGACGA | 0.422 |
| CTCACTAC | 0.203 |
| GCATGACA | 0.207 |
| GAAATTCC | -0.102 |
| ACGATCGG | 0.168 |
| GTTGATCA | 0.298 |
| CACTATGA | -0.138 |
| TTGACAAA | 0.182 |
| AGCGATAC | 0.202 |
| CACCCGCA | -0.205 |
| AGTTTATC | 0.173 |
| CACTGATA | -0.056 |
| AGCGGACT | -0.23 |
| TAGTTCAA | -0.0129 |
| GTGATCTA | 0.407 |
| ACCCCTAC | -0.271 |
| ATACGGAT | 0.297 |
| AACGGCGC | 0.123 |

| Sequence | PBM E-score |
| --- | --- |
| GATATCGC | 0.341 |
| CCGAACTA | -0.143 |
| CGAGACTC | 0.0667 |
| AGATCACG | 0.35 |
| TCGTCTAA | 0.298 |
| CAGACTCA | -0.218 |
| ACGTCACC | 0.22 |
| GATTGTCA | 0.268 |
| ATGATTGA | 0.346 |
| AATTATCC | 0.0502 |
| TACCGTCA | 0.262 |
| TGCAACCA | -0.0685 |
| GATCACTA | 0.389 |
| GCGGCACA | 0.112 |
| CTATCACA | 0.199 |
| CTCACCAC | -0.0754 |
| AAATATTA | 0.217 |
| CATCATGA | 0.298 |
| GATCGCGA | 0.315 |
| ACGTGACT | 0.174 |
| AAACGACA | 0.321 |
| GTTCACGA | 0.3 |
| GATATCGA | 0.271 |
| GGCGTCAA | -0.206 |
| GTACGGTA | 0.197 |
